The results in this text go back to PubChem BioAssay AID504423 (Broad Institute, 2011).

The whole screen tested about 340,000 compounds, of which about 260 (0.076%) were called active.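 How the source made its calls: active means highest replicate inhibition at or above 60% at 9 µM, even if other replicates fall short; inactive means all replicates below 60% inhibition.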 The sample as a whole holds a higher share of actives than the screen did.

For the assay, the system named is Kaposi's sarcoma herpesvirus LANA C-terminal domain (residues 932-1162) DNA binding. Nature of the assay: inhibitors of KSHV C-LANA binding to DNA, primary screen, biochemical, fluorescence polarization, FAM-LBS DNA, MBP-C-LANA, single point (AID 504423).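 Further: 0% = neutral control wells and 100% = 4 µM acridine orange control.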 Conditions: at 9 µM, hits give high values.
Broadly, the inhibition is the change of the read-out against control, counted positive when it falls. For `COc1cccc(CNC(=O)C2CCCN(c3ncnc4c3nc3n4CCCCC3)C2)c1` (centres undefined), the inhibition was 0.109% (inactive).
For `COc1ccc(Cc2nnc(SCC(=O)c3cccc([N+](=O)[O-])c3)n2C)cc1` the value was 0.228% (inactive).
For `CCN(CC(=O)NC(C)C)C(=O)CCNC(=O)c1ccc(Cl)cc1` the value was -0.0284% (inactive); for `O=C1CCCc2c1[nH]c1ccc(Br)cc21`, -0.926% (inactive).
Turning to `CCCCn1nc(C(=O)Nc2ccc(S(=O)(=O)Nc3ncccn3)cc2)c2ccccc2c1=O`, the inhibition is 4.67% (inactive).
For `O=C(C1CCN(S(=O)(=O)c2ccc(Br)s2)CC1)N1CCN(C2CCCCC2)CC1` the value was -0.326% (inactive); for `CCN1C[C@@H]2[C@@H]3C(=O)N(C)C(=O)[C@@H]3[C@](C)(C1=O)N2C(=O)c1ccccc1`, -2.13% (inactive); for `Cc1nc(NC(=O)CCC(=O)O)sc1C(=O)N(C)C`, -0.461% (inactive).
`COc1cc(OC)cc(-c2c(-c3cccs3)c3cc(-c4ccc(OC)nc4)ccc3n2C)c1`: the inhibition was -0.213% (inactive).
For `CCOC(=O)c1cc(C(=O)Nc2ccc(S(=O)(=O)Nc3ccc(OC)cc3)cc2)nn1C` the value was -1.57% (inactive); for `C=CC1=C(C(=O)O)N2C(=O)[C@@H](NC(=O)/C(=N/OCC(=O)O)c3csc(N)n3)[C@H]2SC1`, 95.4% (active); for `Cn1cc(S(=O)(=O)N2CCC(Cc3ccccc3)CC2)c(=O)n(C)c1=O`, 1.59% (inactive).
Consider `CCOC(=O)C1CCN(C(=O)Cn2nc(C)c3c(C)n(-c4ccccc4)nc3c2=O)CC1`, for which the inhibition was -0.173% (inactive).
For `O=C(O)CCn1c(SCc2cc(=O)n3ccccc3n2)nc2ccsc2c1=O` the value was 0.383% (inactive); for `CCOC(=O)C(C)N(c1ccccc1Cl)S(C)(=O)=O` (centres undefined), 1.82% (inactive); for `CCC(=O)OCc1c(C(F)(F)F)nn(C)c1Oc1cccc(C(F)(F)F)c1`, 0.811% (inactive).
For `Cc1ccc(S(=O)(=O)/N=C(\N)c2ccc(F)cc2)cc1` the value was -0.0435% (inactive); for `O=C(C[n+]1cc(Br)cc2ccccc21)c1ccc(F)cc1`, 4% (inactive).
For `CCCN(CC(=O)Nc1ccccc1C)C(=O)c1ccc(OCC(=O)N2CCOCC2)c(OCC)c1` the value was 0.13% (inactive).
With `COC(=O)c1c(C)oc(C)c1S(=O)(=O)Nc1ccc(C(C)C)cc1`, the inhibition was -0.597% (inactive).
For `Cc1nc(C)c2c(c1C(F)(F)F)-c1ccccc1C2(F)F` the value was 1.49% (inactive).
For `COc1cc(C(=O)NCc2ccc3c(c2)cc(C)n3C)cc(OC)c1OC` the value was 1.89% (inactive); for `Cc1cccc(-c2nc3c(c(SCC(=O)N4CCOCC4)n2)CCCC3)c1`, -0.478% (inactive).
For `CCOc1cc(C(=O)OCC(=O)Nc2cccc(C)c2)ccc1OCC(=O)N1CCOCC1` the value was 0.789% (inactive); for `COc1cccc(COC(=O)C2CCN(S(=O)(=O)c3ccc(Cl)cc3)CC2)c1OC`, 0.51% (inactive).
For the compound `CC12CCC(C(=O)N(CCC#N)CCC#N)(CC1=O)C2(C)C` (centres undefined), the inhibition was 0.103% (inactive).
For `CCC(C)C1(C2CCCC2)NC(=O)NC1=O` (centres undefined) the value was 3.17% (inactive); for `CC(C)CCNC(=O)CC1C(=O)N(Cc2ccccc2)C(C)c2nc3ccccc3n21` (centres undefined), 0.0911% (inactive); for `C=CCNC(=S)NNC(=O)c1ccc(Br)o1`, 0.832% (inactive).
For `CCCn1nc(C(=O)OCc2nc(N)nc(Nc3ccccc3C)n2)c2ccccc2c1=O` the value was -0.106% (inactive); for `Cc1nn(C)cc1N1C(=O)c2cccc3c(N)ccc(c23)C1=O`, 73% (active).
For `COC(=O)[C@@H](NC(=O)NCc1cccc(OC)c1)C(C)C` the value was 1.36% (inactive); for `CCNC(=O)COc1cc(C)c(Br)c(C)c1`, 0.138% (inactive); for `CCC1C(=O)NCCN1C(=O)c1ccc2nc(Cc3ccc(OC)cc3)oc2c1` (centres undefined), -0.899% (inactive).
Consider `CCN(Cc1ccccc1)C(=O)Cc1ccc(OC)c(S(=O)(=O)N2CCOCC2)c1`, for which the inhibition is -0.86% (inactive).
For `COC1=C/C(=C/c2c(N)n3nc(CC(=O)N4CCOCC4)sc3nc2=O)C=CC1=O` the value was 32.7% (inactive); for `COc1cccc2c1C(=O)c1c(O)c3c(c(O)c1C2=O)CC(O)(C(C)=NNC(=O)c1ccc(Cl)c(Cl)c1)CC3OC1CC(N)C(O)C(C)O1` (centres undefined), 102% (active).
For `CCC(Cc1ccccc1)NC(=O)C1CCCCC1` (centres undefined) the value was 1.4% (inactive); for `CCCn1c(N)c(C(=O)CSc2nnc3n2CCCCC3)c(=O)[nH]c1=O`, -2.38% (inactive); for `CC1CCN(C(=O)c2ccccc2NC(=O)Cc2ccccc2)CC1`, 2.17% (inactive).
For `CC(Oc1cccc(Cl)c1)C(=O)NC1CC(C)(C)NC(C)(C)C1` (centres undefined), the inhibition is -1.58% (inactive).
For `CCCN(C(=O)COC(=O)CNS(=O)(=O)c1ccc(NC(C)=O)cc1)C1CCS(=O)(=O)C1` (centres undefined) the value was -0.76% (inactive); for `CCN(CC(=O)NC1CCS(=O)(=O)C1)S(=O)(=O)c1ccccc1` (centres undefined), -1.52% (inactive); for `Oc1ccc2ccc3cccc[n+]3c2c1`, 141% (active).
For `O=C(COC(=O)COc1cccc(F)c1)NCC1CCCCC1` the value was -1.07% (inactive); for `Cc1ccc2c(=O)oc(N(C)C)nc2c1`, 0.463% (inactive); for `COc1ccc([C@@H]2[C@@H]3C(=O)N(C(C)(C)C)C(=O)[C@@H]3[C@]3(Cc4ccccc4)C(=O)N(c4cccc(Br)c4)C(=O)N23)cc1`, 0.113% (inactive).
As for `CCCCCNC(=O)C1c2ccccc2Oc2ccccc21`, the inhibition was -0.323% (inactive).
As for `CCCCNS(=O)(=O)c1ccc(S(=O)(=O)n2cnc3ccccc32)cc1`, the inhibition was 0.219% (inactive).
For `COc1ccc(C(=O)Nc2ccc(C(=O)NCC3CCCO3)cc2)c(OC)c1OC` (centres undefined) the value was 2.3% (inactive); for `Cc1sc2ncn(CC(=O)NCCCC(=O)NCc3ccc(F)cc3)c(=O)c2c1C`, 0.451% (inactive); for `Cn1c(SCC(=O)N2CCCCC2)nc2c(c1=O)SCC2`, -1.34% (inactive).
For `CS(=O)(=O)c1ccc2nnn(OCC(=O)Nc3cccc(C#N)c3)c2c1` the value was 0.484% (inactive).
For the compound `CCN(CC)CCCC(C)n1c2nc(=O)[nH]c(=O)c-2nc2cc(Cl)ccc21` (centres undefined), the inhibition is 167% (active).
Regarding `CCOc1ccccc1N1CCN(C(=O)c2ccc3[nH]c(C)c(C)c3c2)CC1`, the inhibition was -1.79% (inactive).
For `c1ccc2c(NC3C4CC5CC(C4)CC3C5)nc(N3CCOCC3)nc2c1` (centres undefined) the value was 0.795% (inactive); for `CS(=O)(=O)N1CCC(C(=O)N2CCN(c3ccccc3)CC2)CC1`, -0.437% (inactive).
For `Cc1nc2ccc(NC(=O)N3CCC(c4ccccc4)C3)cc2nc1C` (centres undefined) the value was -3.95% (inactive); for `CC(C)c1ccc(C=NNc2ccc([N+](=O)[O-])cn2)cc1`, -4.43% (inactive).
Turning to `COc1cc(CN2CCN(Cc3ccc(C)cc3)CC2)c([N+](=O)[O-])cc1OC`, the inhibition is -0.737% (inactive).
For `CCC(CC)C(=O)Nc1cc(C(=O)OC)cc(C(=O)OC)c1` the value was -1.15% (inactive); for `CC(C(=O)N(C)CC(=O)Nc1ccccc1C(F)(F)F)N1C(=O)c2ccccc2C1=O` (centres undefined), 1.14% (inactive); for `O=C1OC(Oc2ccc(Br)cc2)(c2ccccc2)c2ccccc21` (centres undefined), -1.96% (inactive).
For `CC1(C)N=C(c2ccccn2)C(C)(C)N1O` the value was 0.432% (inactive); for `O=C1COc2ccc(C(=O)COC(=O)c3cccnc3Cl)cc2N1`, 4.34% (inactive).
For `O=C1Nc2cc(C(=O)N3CCC(N4CCCCC4)CC3)ccc2S/C1=C\c1ccccc1` the value was -4.28% (inactive); for `Cc1cc([N+](=O)[O-])nn1CC(=O)Nc1ccc(Cc2ccncc2)cc1`, 0.568% (inactive); for `CCC1OC(c2ccc([N+](=O)[O-])cc2)=Nc2ccccc21` (centres undefined), 1.55% (inactive).
As to `Cc1cc(C#N)c(SCC(N)=O)nc1-c1ccc(F)cc1`, the inhibition was -0.398% (inactive).
For `O=c1ccc2c(-c3ccccc3S(=O)(=O)O)c3ccc(O)c(O)c3oc-2c1O` the value was 101% (active); for `COc1ccc(NC(=O)C(CC(C)C)NS(=O)(=O)c2ccc3c(c2)CCN3C(C)=O)cc1OC` (centres undefined), 1.56% (inactive); for `CCN(CC)P(=O)(/C(Cl)=C\Nc1c(C)n(C)n(-c2ccccc2)c1=O)N(CC)CC`, -1.51% (inactive).
For `Nc1ccc2nc3c(=O)[nH]c(=S)[nH]c3nc2c1` the value was 81% (active); for `CCN(CC)C(=O)[C@H]1C[C@H](CC(=O)NCC23CC4CC(CC(C4)C2)C3)C(=O)N2CCc3c([nH]c4cc(CCC(=O)N(C)C)ccc34)[C@]12C`, -1.63% (inactive); for `COc1ccc(/C(=N\O)c2nccc3cc(OC)c(OC)cc23)cc1OC`, 0.0523% (inactive).
For `O=C(c1ccco1)N(Cc1nc2ccccc2c(=O)[nH]1)C1CCCC1` the value was 1.54% (inactive).
`O=C(CSc1ccsc1[N+](=O)[O-])N1CCCCC1`: the inhibition was 1.32% (inactive).
`COc1ccc(C2c3ccc(O)cc3Oc3ncn(CCCO)c(=N)c32)cc1OC` (centres undefined): the inhibition was 90.6% (active).
For `O=C(CN1CCN(c2ncccn2)CC1)Nc1ccccc1C(F)(F)F` the value was -0.265% (inactive); for `Cc1cc(Br)ccc1SCC(=O)OCC(=O)NCc1ccc2c(c1)OCO2`, -1.13% (inactive); for `CCCN(CC(=O)NC(=O)NC1CCCCC1)CC(=O)Nc1cc(Cl)ccc1Cl`, -0.226% (inactive).
For `COCCNC(=O)C1CCN(S(=O)(=O)c2ccc3c(c2)OCCO3)CC1` the value was -0.000473% (inactive).
For `Cc1cc(C)n2nc(C(=O)OCC(=O)N(C)CC(=O)Nc3ccc(F)cc3)nc2n1` the value was 0.686% (inactive); for `COc1cccc(-c2nc3n(n2)C(c2ccccc2Cl)C(C(N)=O)=C(C)N3)c1` (centres undefined), -1.68% (inactive); for `COc1cccc2c1CCC(NC(C)=O)C2=O` (centres undefined), -1.29% (inactive).
As for `O=C(c1ccccc1)N1CCC(CC2CC(c3ccc(Cl)cc3)=NO2)(C(=O)NCC2CCCCC2)CC1` (centres undefined), the inhibition is 2.87% (inactive).
For `CC(=O)c1ccc(N2C(=NC(=O)C(C)C)SC3CS(=O)(=O)CC32)cc1` (centres undefined) the value was -0.954% (inactive).
Regarding `O=C(c1ccc(F)cc1)C1CCN(Cc2cn[nH]c2-c2ccccc2)CC1`, the inhibition was 1.59% (inactive).
Take `CC(C)n1c(=S)[nH]c2cc(C(F)(F)F)ccc21`: the inhibition was -0.144% (inactive).
